Measured values as given in PubChem BioAssay (EPA / NIEHS).
Active and inactive are the calls of the source. The calls were made as follows: active = hit-call score of the fitted dose curve at least 0.9, where 1 is the maximum; inactive = score below 0.9.

Each compound was assayed against Signal transducer and activator of transcription 3 (Homo sapiens) (UniProt P40763) (assay: ATG_STAT3_CIS: Attagene CIS-FACTORIAL HepG2 Assay for human Signal Transducer and Activator of Transcription 3 (STAT3) (AID 2282963)). Settings: HepG2, Attagene cis-factorial STAT3 reporter transcription; actives raise or lower the signal.
Experimental: ATG_CIS is a cell-based, multiplexed-readout assay that uses HepG2, a human liver cell line, with measurements taken at 24 hours after chemical dosing in a 24-well plate.ATG_STAT3_CIS is one of 52 assay component(s) measured or calculated from the ATG_CIS assay. It is designed to make measurements of mRNA induction, a form of inducible reporter, as detected with fluorescence intensity signals by Reverse transcription polymerase chain reaction (RT-PCR) and Capillary electrophoresis technology.Data from the assay component ATG_STAT3_CIS was analyzed into 1 assay endpoint. This assay endpoint, ATG_STAT3_CIS, was analyzed with bidirectional fitting relative to DMSO as the negative control and baseline of activity. Using a type of inducible reporter, measures of mRNA for gain or loss-of-signal activity can be used to understand the reporter gene at the transcription factor-level as they relate to the gene STAT3. Furthermore, this assay endpoint can be referred to as a primary readout, because this assay has produced multiple assay endpoints where this one serves a reporter gene function. To generalize the intended target to other relatable targets, this assay endpoint is annotated to the dna binding intended target family, where the subfamily is stat protein.
Human liver HepG2 cells are transiently transfected with multiple reporter transcription units (MRTUs) in 6-well plates using FuGene 6 reagent (Roche; 3 ml FuGene/1 mg DNA). The MRTU constructs are regulated by a cis-regulating element (promoter). […] A major difference between the CIS and TRANS system is that in CIS activities of endogenous TFs are measured, whereas the TRANS assay evaluates changes in activities of exogenous, chimeric NR-Gal4 proteins. […] At the end of 24 hour incubation, total RNA was isolated using TriZol reagent (Invitrogen). The isolated RNA is then reverse-transcribed using oligo(dT) primer and Mo-MLV reverse transcriptase (Invitrogen) with DNAse I (Ambion) treatment for 30 min. The one-tenth of the produced cDNA was amplified by PCR using Taq DNA polymerase (Invitrogen) and two reporter sequence-specific primers. The PCR products were fluorescently labeled by primer extension with 6-arboxyfluorescein (6-FAM) 5'-labeled reporter sequence-specific primer (2 min at 95 C, 20 s at 68 C and 10 min at 72 C) and these products were digested with 5U of HpaI (New England Biolabs) for 2h at 37 C. The fragments were purified using Qiaquick PCR columns (Qiagen), analyzed on an ABI 3130xL genetic analyzer (Applied Biosystems) with peak positions identified by using a set of X-rhodamine (ROX)-labeled MapMarker1000 molecular weight standards (BioVentures). The raw capillary electrophoresis data was processed using Attagraph software (Attagene).

Chain of Signal transducer and activator of transcription 3 (Homo sapiens) (P40763 whole entry, looked up): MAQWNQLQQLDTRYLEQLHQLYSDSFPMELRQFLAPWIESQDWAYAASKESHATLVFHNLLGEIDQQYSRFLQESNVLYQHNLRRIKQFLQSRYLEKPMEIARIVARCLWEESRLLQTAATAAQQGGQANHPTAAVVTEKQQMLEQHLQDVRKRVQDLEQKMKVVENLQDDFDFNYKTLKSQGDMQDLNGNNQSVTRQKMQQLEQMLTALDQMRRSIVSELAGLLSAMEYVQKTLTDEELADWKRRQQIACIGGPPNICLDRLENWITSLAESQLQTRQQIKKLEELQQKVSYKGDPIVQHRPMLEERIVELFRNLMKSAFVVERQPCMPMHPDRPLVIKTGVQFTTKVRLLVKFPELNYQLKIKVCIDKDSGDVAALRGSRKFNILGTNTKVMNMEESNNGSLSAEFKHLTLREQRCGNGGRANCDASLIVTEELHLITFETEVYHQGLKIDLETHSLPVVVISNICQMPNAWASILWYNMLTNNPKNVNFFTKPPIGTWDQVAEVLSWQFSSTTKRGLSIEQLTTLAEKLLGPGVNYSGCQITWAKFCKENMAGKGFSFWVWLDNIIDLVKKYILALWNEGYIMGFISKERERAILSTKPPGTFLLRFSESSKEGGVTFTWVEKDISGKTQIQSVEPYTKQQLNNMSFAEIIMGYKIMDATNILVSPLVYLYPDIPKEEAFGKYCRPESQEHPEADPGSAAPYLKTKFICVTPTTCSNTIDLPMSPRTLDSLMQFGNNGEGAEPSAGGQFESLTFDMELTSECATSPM

Row | SMILES | outcome | AC50
1 | O=S(=O)(C(Cl)(Cl)Cl)C(Cl)(Cl)Cl | inactive | –
2 | CNC(=O)O/N=C/C(C)(C)S(C)(=O)=O | inactive | –
3 | C=C(C)C(=O)OCCCCOC(=O)C(=C)C | inactive | –
4 | Clc1cccc(Cl)c1 | inactive | –
5 | C#C[C@]1(O)CC[C@H]2[C@@H]3CCC4=CC(=O)CC[C@]4(C)[C@H]3CC[C@@]21C | inactive | –
6 | CCCCCCCCCCCCCCC(Br)C(=O)O (stereo not given) | inactive | –
7 | Cc1ccc2nc3sc(=O)sc3nc2c1 | inactive | –
8 | O=C1C[C@@H]2OCC=C3CN4CC[C@]56c7ccccc7N1[C@H]5[C@H]2[C@H]3C[C@H]46 | inactive | –
9 | Clc1ccc(C(Cl)(Cl)Cl)cn1 | inactive | –
10 | O=c1[nH]c(=O)n(Cl)c(=O)n1Cl | inactive | –
11 | CCC[CH2][Sn]([Cl])([Cl])[CH2]CCC | inactive | –
12 | N#Cc1ccc(Cl)cc1 | inactive | –
13 | C#CCO | inactive | –
14 | CCOC(=O)Cc1ccccc1 | inactive | –
15 | [Cl][Sn]([c]1ccccc1)([c]1ccccc1)[c]1ccccc1 | inactive | –
16 | CC(C)O.CC(C)O.OCCN(CCO)CCO.OCCN(CCO)CCO.[Ti] | inactive | –
17 | O=S(=O)(Oc1ccc(Cl)cc1)c1ccc(Cl)cc1 | inactive | –
18 | CC1(C)COP(Oc2ccccc2)OC1 | inactive | –
19 | CC(C)N(C(=O)CCl)c1ccccc1 | inactive | –
20 | C=CCOC(F)(C(F)(F)F)C(F)(F)F | inactive | –

Row | SMILES | outcome | AC50
21 | CCOP(=S)(OCC)SCS(=O)(=O)C(C)(C)C | inactive | –
22 | BrCc1ccc(Br)cc1 | inactive | –
23 | Cc1cc(Cl)ccc1OCCCC(=O)O | inactive | –
24 | CN(C)CCN(C)C | inactive | –
25 | CC(=Cc1ccccc1)[N+](=O)[O-] | inactive | –
26 | CCCCCCCCBr | inactive | –
27 | O=C(Cc1ccccc1)OCCc1ccccc1 | inactive | –
28 | COC(=O)c1cc(Oc2ccc(Cl)cc2Cl)ccc1[N+](=O)[O-] | inactive | –
29 | CC(C)(C1CCC(O)CC1)C1CCC(O)CC1 (stereo not given) | inactive | –
30 | CCOP(=S)(OCC)OP(=S)(OCC)OCC | inactive | –
31 | O=C1c2ccccc2C(=O)C1C(=O)C(c1ccccc1)c1ccc(Cl)cc1 (stereo not given) | – | 167 µM (active)
32 | CCCCOC(=O)COC(=O)c1ccccc1C(=O)OCCCC | inactive | –
33 | Oc1cc(Cl)c(Cl)cc1Cl | inactive | –
34 | COC(F)(C(F)(F)C(F)(F)F)C(F)(C(F)(F)F)C(F)(F)F (stereo not given) | inactive | –
35 | OC(Cc1ccccc1Cl)(Cn1[nH]cnc1=S)C1(Cl)CC1 (stereo not given) | inactive | –
36 | O=NN1CCCCCCC1 | inactive | –
37 | C[CH2][Hg][S]c1ccccc1C(=O)O | inactive | –
38 | BrCC(Br)c1ccccc1 (stereo not given) | inactive | –
39 | CCOc1cc(C=O)ccc1O | inactive | –
40 | c1ccc2c(c1)Oc1ccccc1O2 | inactive | –
